Results published in PubChem BioAssay (EPA / NIEHS).
Inconclusive results are not listed. Calls of active or inactive are those of the source. The calls were made as follows: active = hit-call score of the fitted dose curve at least 0.9, where 1 is the maximum; inconclusive = response in the unintended direction; inactive = score below 0.9.

target: human Peroxisome Proliferator-activated Receptor alpha (PPARa), PPARA (gene 5465) (UniProt Q07869); experiment: NVS_NR_hPPARa: NovaScreen (NVS) Nuclear Receptor Binding Assay for human Peroxisome Proliferator-activated Receptor alpha (PPARa) (AID 2283359);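 also: activity means loss of TR-FRET signal versus DMSO baseline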
Sequence (Q07869 whole entry, looked up): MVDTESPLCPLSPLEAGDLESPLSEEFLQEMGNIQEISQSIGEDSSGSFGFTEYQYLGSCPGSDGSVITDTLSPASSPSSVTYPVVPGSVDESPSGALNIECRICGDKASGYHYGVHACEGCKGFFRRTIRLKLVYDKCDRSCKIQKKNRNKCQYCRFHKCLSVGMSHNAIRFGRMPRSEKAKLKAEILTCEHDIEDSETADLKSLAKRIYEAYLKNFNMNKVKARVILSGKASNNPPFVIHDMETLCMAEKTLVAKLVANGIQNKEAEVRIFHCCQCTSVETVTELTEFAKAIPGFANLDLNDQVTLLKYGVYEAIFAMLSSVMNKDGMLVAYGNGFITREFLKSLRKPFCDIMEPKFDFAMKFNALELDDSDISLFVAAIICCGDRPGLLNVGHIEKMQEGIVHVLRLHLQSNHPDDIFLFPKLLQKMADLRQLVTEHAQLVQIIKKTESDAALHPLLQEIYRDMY
Procedure: NVS_NR_hPPARa is a biochemical, single-readout assay that uses extracted gene-proteins in a cell-free assay. Measurements were taken 1 hour after chemical dosing in a 384-well plate.NVS_NR_hPPARa is one of one assay component(s) measured or calculated from the NVS_NR_hPPARa assay. It is designed to make measurements of fluorescent resonance energy transfer, a form of binding reporter, as detected with fluorescent resonance energy transfer signals by Time-Resolved Fluorescence Resonance Energy Transfer (TR-FRET) technology.Data from the assay component NVS_NR_hPPARa was analyzed into 1 assay endpoint. This assay endpoint, NVS_NR_hPPARa, was analyzed in the positive analysis fitting direction relative to DMSO as the negative control and baseline of activity. Using a type of binding reporter, loss-of-signal activity can be used to understand changes in the binding as they relate to the gene PPARA. Furthermore, this assay endpoint can be referred to as a primary readout, because the performed assay has only produced 1 assay endpoint. To generalize the intended target to other relatable targets, this assay endpoint is annotated to the nuclear receptor intended target family, where the subfamily is non-steroidal.
Binding assays used specific radioligands (tritiated, iodinated) with non-radioactive competitive displacement ligands in agonist or antagonist protocols (as indicated) and various reference compounds and inhibitors to titrate specific binding to receptors and transporters. Most enzyme assays (CYPs, kinases, phosphatases, proteases, HDACs) used recombinant protein and specific substrates (fluorescence mostly, some colorimetric and radioactive) and inhibitors, followed by a biochemical separation of substrate and product. All assays for the biochemical HTS were initially run in duplicate at a single concentration (10 uM for CYP450 assays and 25 uM for all others). […] Each assay was run with positive and negative controls, and concurrent controls on every plate. The follow-up (secondary) screen tested active chemical-pairs in concentration series, as well as a few additional assays not tested in the primary screen, some selected negative inactives, and several cases re-run in the concentration series for confirmatory purposes.

Structure (SMILES) | outcome | AC50
OC12N=C(c3ccccc3)SC1Cc1cc(Cl)ccc12 (configuration not stated) | inactive | –
O=C(O)Cc1cc(I)c(Oc2ccc(O)c(I)c2)c(I)c1 | – | 46.3 µM (active)
CCCCOC(=O)c1ccc(O)cc1 | inactive | –
CN(C)c1ccc(C(=C2C=CC(=[N+](C)C)C=C2)c2ccc(N(C)C)cc2)cc1 | – | 14.7 µM (active)
CC/C(=C(/CC)c1ccc(O)cc1)c1ccc(O)cc1 | inactive | –
C[C@]12CC[C@@H]3c4ccc(O)cc4CC[C@H]3[C@@H]1CC[C@H]2O | inactive | –
CC(C)(c1cc(Br)c(O)c(Br)c1)c1cc(Br)c(O)c(Br)c1 | – | 8.19 µM (active)
C[C@]12CC[C@@H]3c4ccc(O)cc4CC[C@H]3[C@@H]1CCC2=O | inactive | –
O=C(O)c1ccccc1C(=O)OCc1ccccc1 | inactive | –
CCCCCCCCCC(=O)O | inactive | –
CCCCCCCCCCCO | inactive | –
CCCCCCCCOC(=O)c1cc(O)c(O)c(O)c1 | – | 19 µM (active)
Cc1c2ccccc2c(C)c2c1ccc1ccccc12 | inactive | –
O=CCCCC=O | inactive | –
CCCCCCCCOc1ccc(C(=O)c2ccccc2)c(O)c1 | inactive | –
NCc1cccc(C2CCN(C(=O)c3ccc(C#Cc4ccccc4F)o3)CC2)c1 | – | 40.8 µM (active)
Clc1cc(Cl)c2c(c1)N=C1CCCCCN1C2 | inactive | –
